# Results taken from publication PMC10668032, “Altered binding affinity of SIX1-Q177R correlates with enhanced WNT5A and WNT pathway effector expression in Wilms tumor”.
# In all, about 33,000 sequences were measured (“e-score”: median about -0.053, highest 2% from about 0.38 on). The sample as a whole holds a higher share of the highest values than the screen did.
# Target: T1, SIX1 homeodomain (reference allele) (human, UniProt Q15475 108-198)
# T1 sequence: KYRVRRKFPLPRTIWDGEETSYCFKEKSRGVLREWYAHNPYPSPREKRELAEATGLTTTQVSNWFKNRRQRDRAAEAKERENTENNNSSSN
# Experiment: universal protein binding microarray; Universal all-10-mer PBM (8x60K, AMADID 030236), 300 nM GST-tagged protein, Alexa Fluor 488 anti-GST; buffer, salt, pH and temperature not stated (as in Berger); high values mean tight binding
# Conditions: protein: ivt; tags: N-terminal GST; dsDNA, one strand shown
# Method in brief: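 Binding of GST-tagged homeodomains is given as 8-mer E-scores from the Universal PBM Analysis Suite. The proteins were produced by in vitro transcription/translation, quantified by anti-GST western blot against a recombinant GST standard curve, and applied in duplicate at 300 nM final concentration to universal 'all 10-mer' protein binding microarrays (8×60K format).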
row,Sequence,binding signal [E-score]
1,CGATCGCA,0.284 ± 0.0349
2,TATAACAA,0.2242 ± 0.00053
3,GGGTTAGA,0.16 ± 0.0278
4,ATCTGATG,0.156 ± 0.0564
5,CGATACCG,0.45 ± 0.0109
6,CGATCCTA,0.299 ± 0.00788
7,TACCTCGA,0.159 ± 0.0128
8,TAATAATA,0.225 ± 0.0789
9,GTAGGCCA,0.17 ± 0.0671
10,GGGCTAGA,0.209 ± 0.0223
11,ACACCGGA,0.364 ± 0.0193
12,AATGTGAT,0.178 ± 0.0316
13,AGATACTG,0.34203 ± 0.000156
14,GCGATCTA,0.218 ± 0.0326
15,CTCATATC,0.31 ± 0.0778
16,GCTGTATA,0.232 ± 0.0591
17,AGGATCGA,0.289 ± 0.0472
18,GTAGATCA,0.29 ± 0.0141
19,CCGGCGGA,0.24 ± 0.0642
20,ATTAGTGA,0.152 ± 0.0306
21,GTAGATAC,0.289 ± 0.0214
22,ATGATCAT,0.246 ± 0.029
23,CTTGATCA,0.218 ± 0.037
24,ACACCACT,0.378 ± 0.0238
25,CGTGATCC,0.41 ± 0.0121

row,Sequence,binding signal [E-score]
1,CGCCTATC,0.218 ± 0.0337
2,AGATACGG,0.401 ± 0.00895
3,GTGTGAGA,0.245 ± 0.029
4,ATCTAGAT,0.26 ± 0.0531
5,CATGTATA,0.223 ± 0.0131
6,ATGATCGG,0.294 ± 0.0125
7,GAAGGATC,0.39 ± 0.012
8,TCAGATAA,0.21 ± 0.0582
9,GACAATCC,0.18 ± 0.0145
10,CGGATGAG,0.183 ± 0.049
11,CTTGATCC,0.361 ± 0.00995
12,ATCACCGC,0.191 ± 0.00595
13,CCCGTGTC,0.255 ± 0.0128
14,TATTGGCA,0.223 ± 0.0277
15,ATATATCG,0.372 ± 0.0566
16,AGGATCAT,0.38 ± 0.0194
17,ATACATTG,0.218 ± 0.012
18,CCGCGGTA,0.194 ± 0.102
19,ACACGATA,0.384 ± 0.0253
20,ATAGGCGG,0.1969 ± 0.00138
21,CGCCGATA,0.376 ± 0.0145
22,ACGTATCT,0.339 ± 0.0607
23,AGGCATAT,0.308 ± 0.0386
24,ATTGAATA,0.196 ± 0.0188
25,TGATAGCA,0.323 ± 0.0297

row,Sequence,binding signal [E-score]
1,CGTATCGC,0.453 ± 0.00646
2,CAGTGAGA,0.16 ± 0.032
3,ACACCAGC,0.211 ± 0.0357
4,GGTATACA,0.3843 ± 0.00371
5,ACATATCC,0.381 ± 0.0241
6,GATTAGAA,0.184 ± 0.0514
7,ATCGATAC,0.446 ± 0.0107
8,ACAGATAT,0.356 ± 0.0703
9,CGTAGATA,0.23 ± 0.0417
10,ATACTTGA,0.222 ± 0.103
11,CCTGAGAC,0.168 ± 0.0173
12,GAGGATCA,0.369 ± 0.0176
13,CTGGTATC,0.45 ± 0.00737
14,CAATACCG,0.354 ± 0.0156
15,GACATATA,0.226 ± 0.0783
16,CTCATCTC,0.158 ± 0.0133
17,ATACCATA,0.3938 ± 0.0037
18,ATACCGAC,0.341 ± 0.0139
19,ACATTATC,0.165 ± 0.0505
20,AGTCGGAT,0.296 ± 0.0281
21,AATCGATA,0.335 ± 0.0577
22,CGATGATA,0.445 ± 0.0281
23,CAATACGC,0.198 ± 0.00389
24,CCAAGATA,0.229 ± 0.0485
25,GATCCTGA,0.301 ± 0.0202

row,Sequence,binding signal [E-score]
1,ATACTAGC,0.245 ± 0.0797
2,ATATGTCA,0.166 ± 0.0885
3,ATCCAAGC,0.169 ± 0.0665
4,AGTTATCG,0.19 ± 0.0243
5,CGACACCA,0.416 ± 0.0371
6,ATATGACG,0.227 ± 0.0466
7,ATCCCGAC,0.238 ± 0.0448
8,GATATCAA,0.453 ± 0.0358
9,AGCGATCA,0.206 ± 0.0525
10,GGTGTTAA,0.301 ± 0.0173
11,TAATATTA,0.161 ± 0.0729
12,GCGACCGA,0.151 ± 0.024
13,GAAGGATA,0.268 ± 0.0478
14,GATCCCCC,0.47 ± 0.0193
15,ATCCCGAG,0.257 ± 0.025
16,AATGATCT,0.369 ± 0.0567
17,GATAGCGA,0.251 ± 0.00148
18,CGATCGAG,0.21 ± 0.0298
19,AGATGATA,0.432 ± 0.0425
20,ATTGAGTA,0.192 ± 0.0104
21,AGGGATAG,0.27 ± 0.0085
22,ATGTATTG,0.209 ± 0.0502
23,ACACCCTA,0.31 ± 0.00433
24,GGTACACC,0.298 ± 0.064
25,ATGGTGTG,0.183 ± 0.0828

row,Sequence,binding signal [E-score]
1,GAGATCGC,0.27 ± 0.0213
2,CGATAGTA,0.263 ± 0.0297
3,TATCGATA,0.342 ± 0.0612
4,CGATAGGA,0.26 ± 0.0286
5,GAATCCCA,0.165 ± 0.0648
6,AGTATATC,0.383 ± 0.0642
7,ATTACATC,0.248 ± 0.072
8,CAGGTGTC,0.394 ± 0.0354
9,CAGTGATA,0.417 ± 0.0231
10,ATTCAATA,0.161 ± 0.0419
11,ATCCAAGA,0.155 ± 0.0124
12,CAGCTATC,0.25 ± 0.0918
13,GCTGGATA,0.324 ± 0.0373
14,ATACCTGG,0.27 ± 0.0557
15,AACCCATA,0.263 ± 0.0634
16,ATATCGAT,0.411 ± 0.0335
17,TATATCCA,0.335 ± 0.0312
18,ATACCCTG,0.439 ± 0.0103
19,CTGGTGTC,0.414 ± 0.0127
20,ATACGCCG,0.277 ± 0.0315
21,ATATCAGG,0.403 ± 0.0398
22,ATACCACA,0.3 ± 0.00694
23,ACTGGTAT,0.386 ± 0.034
24,ATCGCGTA,0.189 ± 0.0511
25,ATCGACAC,0.306 ± 0.0819

row,Sequence,binding signal [E-score]
1,ATGATCTG,0.355 ± 0.0221
2,CGATACGC,0.434 ± 0.00646
3,GCGATACC,0.4835 ± 0.00434
4,CGAGGGGA,0.164 ± 0.0583
5,CGATAGCA,0.206 ± 0.0373
6,ATACTATA,0.371 ± 0.0468
7,ATATGCAG,0.222 ± 0.0653
8,ATCGGATG,0.252 ± 0.00376
9,ATATTAAC,0.156 ± 0.0934
10,CTTGGATC,0.295 ± 0.0145
11,CGATACAA,0.288 ± 0.0425
12,CCGATCCG,0.428 ± 0.0349
13,CTGCTATA,0.194 ± 0.0359
14,TGGTATAA,0.287 ± 0.0507
15,CGGGTATC,0.487 ± 0.00716
16,CGGCGATA,0.3475 ± 0.00182
17,GAATGATC,0.306 ± 0.0507
18,ATATCTCC,0.424 ± 0.0218
19,GATCGTTA,0.198 ± 0.00351
20,ACCTATCC,0.262 ± 0.0365
21,GGGGATGA,0.267 ± 0.0256
22,GATCGCCA,0.211 ± 0.0516
23,GATAACTA,0.154 ± 0.00881
24,CGATAGCG,0.228 ± 0.0412
25,ATACACAA,0.232 ± 0.0214

row,Sequence,binding signal [E-score]
1,GAGGAATA,0.21 ± 0.0309
2,ACTGACAC,0.335 ± 0.01
3,CCCCTATC,0.405 ± 0.0204
4,CGGATTAG,0.251 ± 0.0088
5,GTAGTATA,0.267 ± 0.0665
6,AAGAATAC,0.214 ± 0.0706
7,ATATCCCA,0.418 ± 0.0119
8,ATTATAAT,0.151 ± 0.0936
9,GGATGGGA,0.195 ± 0.0444
10,GGATAGAC,0.151 ± 0.00296
11,ACCGCGAT,0.323 ± 0.00333
12,ATCCCTAC,0.307 ± 0.0295
13,GGCGGGTA,0.228 ± 0.0067
14,AGATCGAT,0.345 ± 0.0116
15,GTGGGATA,0.348 ± 0.0178
16,GGGATCCC,0.415 ± 0.0591
17,CCGGGTAG,0.162 ± 0.0432
18,TATATTGA,0.258 ± 0.0428
19,ATCAGTAC,0.2244 ± 0.00203
20,GACCGATC,0.246 ± 0.028
21,GTGTCAAC,0.287 ± 0.0231
22,CGATATAC,0.405 ± 0.0197
23,GGATACGA,0.36 ± 0.00395
24,AGACACCC,0.335 ± 0.0199
25,GAGTGAGA,0.234 ± 0.0134

row,Sequence,binding signal [E-score]
1,ACGATCAC,0.177 ± 0.0336
2,GATCGAGC,0.218 ± 0.00887
3,CCCGTCTC,0.205 ± 0.0534
4,CCGGATCC,0.424 ± 0.034
5,CCCGATCG,0.323 ± 0.0723
6,ATACATAG,0.177 ± 0.0401
7,AGAGTATA,0.262 ± 0.0847
8,AGGGTATC,0.4907 ± 0.00122
9,ACACCTTG,0.186 ± 0.0328
10,GACACCCC,0.436 ± 0.0137
11,CATCCGCC,0.237 ± 0.0769
12,AGCCAGAT,0.176 ± 0.0223
13,AACACCTG,0.267 ± 0.00339
14,GAACCCGA,0.19 ± 0.0702
15,ATCCGATA,0.466 ± 0.00646
16,ATATCTTC,0.365 ± 0.0612
17,GGTATCAA,0.486 ± 0.00747
18,CGTAGTGA,0.182 ± 0.0165
19,CGTTATAC,0.204 ± 0.0355
20,GGTTGATA,0.384 ± 0.0228
21,AATACTGC,0.162 ± 0.0355
22,ATCTGGGC,0.24 ± 0.0045
23,ATAGTATG,0.258 ± 0.00892
24,CTAGTGTA,0.189 ± 0.0116
25,CGGATTGA,0.305 ± 0.0268

row,Sequence,binding signal [E-score]
1,ATACGGTG,0.328 ± 0.012
2,AATATCAT,0.381 ± 0.0478
3,GATACGCA,0.4207 ± 0.00257
4,CATATGCC,0.162 ± 0.0394
5,ACCTATCT,0.195 ± 0.01
6,CCCATCTC,0.292 ± 0.0209
7,GATCGTCC,0.238 ± 0.0474
8,GCGATCCA,0.345 ± 0.0824
9,AATATTAA,0.187 ± 0.0103
10,GCCGATAC,0.42 ± 0.0113
11,ACGATCCT,0.347 ± 0.0269
12,AGGTATGA,0.242 ± 0.0289
13,GTATCGTA,0.4227 ± 0.00184
14,ATCCGTAG,0.225 ± 0.00492
15,CATCCCGA,0.175 ± 0.0394
16,CCGATGAG,0.173 ± 0.0124
17,ATGGAGGA,0.155 ± 0.0279
18,CACACCGG,0.224 ± 0.0376
19,ATCAGGAG,0.188 ± 0.0305
